16 molecules from PubChem BioAssay (NCATS) can be followed below.

One assay relates to CRL-7250. Put plainly: Cytotoxic Profiling of Annotated Libraries Using Quantitative High-Throughput Screening (AID 1296008). Further: nearly all actives have a fitted effect of over 60% in size. To be noted: Five cell lines viability, CellTiter-Glo ATP luminescence, 48-72 h; max response: active compounds read low. In a few lines:
(§1)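 Cells exposed to compounds for 48 or 72 hr at 37 degrees Celsius. Viability read as ATP-coupled luminescence with CellTiter-Glo after 10 min at room temperature.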
On the technique in general: ATP-based viability assays read luminescence as a measure of living cells.

Assay [1] deals with HaCat. Described as above. To be noted: Five cell lines viability, CellTiter-Glo ATP luminescence, 48-72 h; max response: active compounds read low. The method in brief:
as §1

The test system of a further assay is KB-3-1. The assay is described as above. The settings on record: Five cell lines viability, CellTiter-Glo ATP luminescence, 48-72 h; max response: active compounds read low. The method in brief:
as §1

In assay [2] the test system is NIH3T3. The assay is described as above. The settings on record: Five cell lines viability, CellTiter-Glo ATP luminescence, 48-72 h; max response: active compounds read low. In a few lines:
as §1

The next assay relates to MCC-13. Put plainly: qHTS assay to identify novel small-molecules to repurpose for Merkel cell carcinoma treatment (AID 1296009). Further: nearly all actives have a fitted effect of over 60% in size. To be noted: MCC and control cell lines, CellTiter-Glo viability, 72 h; series mostly up to 46 µM. The method in brief: (§2)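 Cells were treated for 72 hr at 37 degree celsius with compounds in 8- or 11-point dose response. Viability was read by CellTiter-Glo luminescence, normalized to no-cell (cytotoxicity) and DMSO controls.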

Another assay has as its system MCC-26. The description is as above. To be noted: MCC and control cell lines, CellTiter-Glo viability, 72 h; series mostly up to 46 µM. The method in brief: as §2
For the next assay, the system named is MKL-1. The assay is described as above. The settings on record: MCC and control cell lines, CellTiter-Glo viability, 72 h; series mostly up to 46 µM. The method in brief: as §2
A further assay relates to MKL-2. The assay is described as above. To be noted: MCC and control cell lines, CellTiter-Glo viability, 72 h; series mostly up to 46 µM. The method in brief: as §2
A further assay has as its system UISO. The description is as above. The settings on record: MCC and control cell lines, CellTiter-Glo viability, 72 h; series mostly up to 46 µM. The method in brief:
as §2

For a further assay, the system named is WaGa. The assay is described as above. The settings on record: MCC and control cell lines, CellTiter-Glo viability, 72 h; series mostly up to 46 µM. In a few lines: as §2
In assay [3] the test system is HACAT. The assay is described as above. To be noted: MCC and control cell lines, CellTiter-Glo viability, 72 h; at 44.8 µM (top of the series) unless noted. The method in brief: as §2
The subject of a further assay is HEK293. Put plainly: Cytotoxic Profiling of Annotated Libraries Using Quantitative High-Throughput Screening (AID 1296008). Further: nearly all actives have a fitted effect of over 60% in size. The settings on record: Five cell lines viability, CellTiter-Glo ATP luminescence, 48-72 h; max response: active compounds read low. In a few lines: as §1
Another assay deals with CASKI. Put plainly: Primary qHTS to identify gynecologic anti-cancer compounds using libraries of approved drugs and bioactive compounds (AID 1345084). Further: nearly all actives have a fitted effect of over 55% in size. To be noted: Gynecologic cancer cell panel viability, ATPlite luminescence, 48 h; series mostly up to 57.5 µM. In a few lines:
(§3)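 Cell viability after 48 h drug treatment, ATPlite luminescence readout; five doses.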

For another assay, the system named is Es-2. Described as above. The settings on record: Gynecologic cancer cell panel viability, ATPlite luminescence, 48 h; series mostly up to 57.5 µM. In a few lines: as §3
Another assay relates to HeLa. The description is as above. To be noted: Gynecologic cancer cell panel viability, ATPlite luminescence, 48 h; series mostly up to 57.5 µM. In a few lines: as §3
A further assay concerns C33A. The description is as above. The settings on record: Gynecologic cancer cell panel viability, ATPlite luminescence, 48 h; series mostly up to 57.5 µM. In a few lines:
as §3

Assay [4] concerns NIH3T3. Nature of the assay: qHTS assay to identify novel small-molecules to repurpose for Merkel cell carcinoma treatment (AID 1296009). Further: nearly all actives have a fitted effect of over 60% in size. To be noted: MCC and control cell lines, CellTiter-Glo viability, 72 h; at 44.8 µM (top of the series) unless noted. The method in brief:
as §2

“And” between values parts separate entries of the source, which are not always exact repeats. Equal entries are not always repeated. Results filed as inconclusive are left out. Some structures have more than one record in an assay (separate samples or runs), and their calls can disagree. Values without a mark were called inactive. The source made the active and inactive calls. The call rests on the fitted dose curve; in most records, active means well fitted curve in the direction sought with a large enough effect; inconclusive means small, poorly fitted or top-dose-only effect, or another doubt; inactive means no such curve, though single readings can be large; an effect the other way counts as inactive or inconclusive.
On the % scale 0 is the no-effect control and ±100 the full control effect; potency means the concentration at half of the fitted maximal effect.

On to `C=C[C@@H]1CN2CCC1C[C@H]2[C@H](O)c1ccnc2ccc(OC)cc12` (stereo partly drawn), for which the max response in the assay with CRL-7250 was 3.01%; in the assay on HaCat [1], -13.1%; with KB-3-1, -2.72%; in the assay with NIH3T3 [2], 3.02%. The Potency entry in the assay with MCC-13, with MCC-26, in the assay with MKL-1, in the assay on MKL-2, with UISO and in the assay on WaGa was “inactive” each time.

Consider `CCCNS(=O)(=O)Nc1ncnc(OCCOc2ncc(Br)cn2)c1-c1ccc(Br)cc1`, for which the results for the max response with CRL-7250 and in the assay with NIH3T3 [2] were -8.99% and -4.31%, respectively. The result in the assay with HaCat [1], in the assay on KB-3-1 and in the assay on HACAT [3] was inactive. Further, the Potency result with MCC-13, in the assay with MCC-26, with MKL-1, in the assay on MKL-2, in the assay on UISO and in the assay on WaGa was “inactive” throughout.

On to `O=C1c2cccc(O)c2C(=O)c2c(O)cc(CO)cc21`, for which the max response in the assay on CRL-7250 was -9.37%; in the assay with HaCat [1] it was -18.1%; with KB-3-1 it was -6.13%; with NIH3T3 [2], -5.61%. The Potency result in the assay on MCC-13, in the assay on MCC-26, with MKL-1, in the assay on MKL-2, in the assay with UISO and with WaGa was “inactive” in each case.

In the case of `CCNC(=O)c1cc2c(-c3cc(OCCN4CCCC4)c(Cl)cc3Cl)nc(N)nc2s1`, the Potency with CRL-7250 was 4.69 µM (active); in the assay with HEK293 it was 0.418 µM (active); with NIH3T3 [2], 2.35 µM (active); in the assay with UISO it was 2.96 µM (active); in the assay on WaGa it was 1.18 µM (active). In the assay with MKL-2, the Potency entry is “inactive”.

For `COc1cc(OC)cc(-c2ccc3ncc4ccc(=O)n(-c5ccc(N6CCNCC6)c(C(F)(F)F)c5)c4c3c2)c1`, the Potency is 10.5 µM (active) in the assay on CRL-7250; 3.72 µM (active) with HEK293; 14.8 µM (active) with NIH3T3 [2]; 18.7 µM (active) with MKL-1; 8.33 µM (active) with MKL-2; 16.6 µM (active) in the assay on UISO.

Take `CC(=O)SCC(Cc1ccccc1)C(=O)NCC(=O)OCc1ccccc1` (stereo not drawn): the max response in the assay on CRL-7250 is -7.71%; in the assay with KB-3-1, 3.33%; in the assay on NIH3T3 [2] it was -4.22%. Besides, the molecule was classed as inactive in the assay on HaCat [1] and in the assay on HACAT [3]. Moreover, the Potency result in the assay on MCC-13 and in the assay on MCC-26 was “inactive” each time. Moreover, the Potency is 0.209 µM (active) with MKL-2 and 14.8 µM (active) with UISO.

Turning to `CC(C)c1cnn2c(NCc3ccccc3)cc(NCCCCCCN)nc12`, the molecule was called inactive in the assay on CRL-7250, in the assay on HaCat [1] and in the assay with HACAT [3]. In addition, the max response in the assay on KB-3-1 was 3.97%; with NIH3T3 [2], 0.624%. In addition, the Potency result in the assay on MCC-13, in the assay on MCC-26, in the assay with UISO and with WaGa was “inactive” throughout.

As to `Cn1c(Nc2ccc(C(F)(F)F)cc2)nc2cc(Oc3ccnc(-c4ncc(C(F)(F)F)[nH]4)c3)ccc21`, the Potency in the assay on CRL-7250 is 0.372 µM (active); in the assay on HEK293, 26.4 µM (active); in the assay with KB-3-1, 11.8 µM (active); in the assay on UISO, 3.72 µM (active); in the assay on WaGa, 18.7 µM (active). In addition, the Potency result in the assay on MCC-26 is “inactive”.

As for `OCCN1C[C@H](O)[C@@H](O)[C@H](O)[C@@H]1CO`, the max response was -0.792% with CRL-7250 and -2.06% in the assay on NIH3T3 [2]. For the same molecule, the molecule was called inactive in the assay with HaCat [1], in the assay on KB-3-1 and in the assay with HACAT [3]. For the same molecule, the Potency result in the assay with MCC-13, with MCC-26, with MKL-1, in the assay with MKL-2, in the assay with UISO and in the assay on WaGa was “inactive” throughout.

Turning to `CC(C)C[C@H](NC(=O)[C@@H](NC(=O)c1cccc(-c2ccccc2)n1)[C@@H](C)O)B(O)O`, the Potency is 0.092 µM (active) in the assay with CRL-7250; 526 nM (active) and 580 nM (active) in the assay with HaCat [1]; 187 nM (active) and 184 nM (active) in the assay with KB-3-1; 118 nM (active) and 116 nM (active) in the assay with NIH3T3 [2]; 0.264 µM (active) in the assay with MCC-13; 0.148 µM (active) with MCC-26. The Potency in the assay on MKL-2 is 0.0418 µM (active); in the assay with WaGa it was 0.0833 µM (active); in the assay with CASKI it was 0.112 µM (active); in the assay with Es-2 it was 0.251 µM (active); with HeLa, 0.631 µM (active).

`Cn1cc(C[C@@H](N)C(=O)O)c2ccccc21`: the Potency in the assay with CRL-7250 is 5.75 µM (active). Further, the call in the assay on HaCat [1] was inactive. The max response in the assay on KB-3-1 was 4.82%; in the assay with NIH3T3 [2], -2.88%. In addition, the outcome with HACAT [3] was “inactive [at 17.4 µM]”. For the same molecule, the Potency entry in the assay with MCC-13, with MCC-26, with MKL-1, with MKL-2, in the assay with UISO and with WaGa was “inactive” each time.

For `CCCCCCCN(CC)CCCC(O)c1ccc(NS(C)(=O)=O)cc1` (stereo not drawn), the max response is 0.839% in the assay on CRL-7250, -6.17% with KB-3-1 and -1.95% in the assay on NIH3T3 [2]. Moreover, the outcome in the assay with HaCat [1] and in the assay on HACAT [3] was inactive. Besides, the Potency result in the assay on MCC-13, with MKL-1, in the assay on MKL-2, in the assay with UISO and in the assay with WaGa was “inactive” in each case.

Consider `Oc1ccc([C@@H]2Oc3ccc(O)cc3[C@@H]3CCC[C@@H]32)cc1`, for which the max response in the assay with CRL-7250 is -17% and -0.0013%. The Potency with HEK293 is 11.8 µM (active); with KB-3-1 it was 14.8 µM (active); in the assay with UISO it was 18.7 µM (active). Besides, the Potency entry in the assay with MCC-26, in the assay with C33A and with Es-2 was “inactive” throughout.

Turning to `OCc1ccccc1O[C@@H]1O[C@H](CO)[C@H](O)[C@H](O)[C@H]1O`, the max response with CRL-7250 is -20.8%; in the assay on HaCat [1], -10.2%. In addition, the call in the assay with KB-3-1, in the assay with NIH3T3 [2] and in the assay with NIH3T3 [4] was inactive. Besides, the Potency entry in the assay on MCC-13, in the assay on MCC-26, with MKL-1, in the assay with MKL-2, in the assay on UISO and in the assay with WaGa was “inactive” each time.

Regarding `Cc1ccc2nc(NCCN)c3ncc(C)n3c2c1`, the Potency is 16.6 µM (active) with CRL-7250; 4.18 µM (active) in the assay with HEK293; 3.32 µM (active) with KB-3-1; 14.8 µM (active) in the assay on MKL-2; 20.9 µM (active) with UISO.

In the case of `CN(C)CC(=O)N1CCC(c2ccc(NC(=O)c3ncc(C#N)[nH]3)c(C3=CCCCC3)c2)CC1`, the molecule was called inactive in the assay on CRL-7250, in the assay on HaCat [1] and in the assay on HACAT [3]. Besides, the max response with HaCat [1] was 3.1%; in the assay with KB-3-1 it was 3.44% and -16.9%; in the assay with NIH3T3 [2], 0.938%. For the same molecule, the Potency in the assay with NIH3T3 [2] was 0.92 µM (active). For the same molecule, the Potency entry in the assay on MCC-13, in the assay on MCC-26, in the assay on MKL-2, in the assay on UISO, with C33A and in the assay on CASKI was “inactive” each time. The Potency result with Es-2 and with HeLa was “inactive” throughout.
